Columns and labels:
Type in all cases: functional
[1] = biological target: Solute carrier family 2, facilitated glucose transporter member 1 (Homo sapiens) (UniProt P11166); test: ST_JUDE_LEISH: Cytotoxicity at 2uM final concentration against transgenic Leishmania Mexicana promastigotes LmGLUT1 that are glucose transport deficient and complemented with the human glucose transporter GLUT1. Activity is measured by DNA content using SYBR green in vitro
[2] = biological target: Hexose transporter 1 (Plasmodium falciparum) (UniProt O97467); test: ST_JUDE_LEISH: Cytotoxicity at 2uM final concentration against transgenic Leishmania Mexicana promastigotes LmPfHT that are glucose transport deficient and complemented with the Plasmodium falciparum hexose transporter. Activity is measured by DNA content using SYBR green in vitro
[3] = biological target: Glucose transporter (Leishmania mexicana) (UniProt O61059); test: ST_JUDE_LEISH: Cytotoxicity at 2uM final concentration against transgenic Leishmania Mexicana promastigotes LmGT2 that are glucose transport deficient and complemented with the L. Mexicana glucose transporter 2. Activity is measured by DNA content using SYBR green in vitro

Chain of Solute carrier family 2, facilitated glucose transporter member 1 (Homo sapiens) (P11166 whole entry): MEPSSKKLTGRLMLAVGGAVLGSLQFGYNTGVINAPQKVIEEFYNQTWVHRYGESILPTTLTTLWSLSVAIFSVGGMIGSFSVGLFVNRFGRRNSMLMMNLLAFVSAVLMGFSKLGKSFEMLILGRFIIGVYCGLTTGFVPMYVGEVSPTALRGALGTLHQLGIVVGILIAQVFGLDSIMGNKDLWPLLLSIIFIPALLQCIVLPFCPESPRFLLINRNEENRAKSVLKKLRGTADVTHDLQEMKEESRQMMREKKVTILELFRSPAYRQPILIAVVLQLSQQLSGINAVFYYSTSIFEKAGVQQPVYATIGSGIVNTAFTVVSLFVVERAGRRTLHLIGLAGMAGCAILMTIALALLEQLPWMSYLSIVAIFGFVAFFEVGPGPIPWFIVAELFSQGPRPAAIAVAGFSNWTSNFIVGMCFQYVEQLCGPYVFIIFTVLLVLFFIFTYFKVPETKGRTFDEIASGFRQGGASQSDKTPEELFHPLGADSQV

Row | Compound | inhibition [1] [%] | inhibition [2] [%] | inhibition [3] [%]
1 | COc1ccccc1CCCN1C(=O)C(c2ccccc2)(c2ccccc2)N=C1N | 4.43 | 0.97 | 1.36
2 | O=S(=O)(NCCN1CCCC1)c1ccc(-c2cccc(CNCc3ccc(F)cc3)c2)s1 | 6.73 | 2.44 | -1.98
3 | COc1ccc(-c2ccc(CNC(=O)c3ccc(C#N)cc3)c(F)c2)cc1CN1CCCN(C)CC1 | 0.92 | 0.66 | -3.44
4 | CN(C)S(=O)(=O)c1ccc(N2C(=O)C3C(C2=O)C2(c4ccccc4)C(=O)C3(c3ccccc3)C(c3ccccc3)=C2c2ccccc2)cc1 (configuration not stated) | -0.75 | -2.18 | -2.57
5 | CCc1c(C)nc(-n2nc(C)cc2NC(=O)C(CC)c2ccccc2)[nH]c1=O (configuration not stated) | 18.6 | 7.02 | -2.05
6 | O=C(Nc1ccc(C(F)(F)F)cc1)c1ccc(NCCCN2CCCCCC2)c([N+](=O)[O-])c1 | 5.54 | 6.55 | 6.28
7 | CCCCOc1ccc(/C=C/c2ccc(-c3c(C)[nH]c(C)c(Cl)c3=O)s2)cc1 | -1.17 | 2.35 | -1.25
8 | CN(C)C(=O)c1ccc(CN(Cc2ccc3c(c2)OCCO3)Cc2ccc3c(c2)OCO3)cc1 | 3.62 | 3.62 | 3.97
9 | C[C@H]1CN(Cc2cccc(-c3cc(CNC(=O)c4cccc(CN5CCN(CCOc6ccccc6)CC5)c4)ccc3F)c2)CCN1 | 0.77 | 0.96 | 2.94
10 | COc1cc(NCC(O)CNc2cc(Cl)nc3ccccc23)nc2ccccc12 (configuration not stated) | 8.65 | 8.28 | 7
11 | Cc1ccc(C2CC(c3cccs3)=NN2C(=O)c2ccc(Br)o2)cc1 (configuration not stated) | 3.24 | 1.47 | 2.89
12 | Cn1nc(C(F)(F)F)c(-c2ccc(Br)cc2)c1NC(=O)Nc1ccc(F)cc1F | 1.12 | 1.19 | 1.25
13 | O=C(Nc1ccc(C(F)(F)F)cc1)NC1CCN(c2ccnc3cc(Cl)ccc23)CC1 | 6.47 | 6.26 | 4.68
14 | N#Cc1ccc(OCCN(Cc2ccccc2C(F)(F)F)c2ccc(C#N)c(C(F)(F)F)c2)cc1 | 10.1 | 9.42 | 8.53
15 | COc1cc(NC(=O)c2sc(-c3ccc(Cl)cc3)cc2NC(=O)CN2CC[C@@H](O)C2)ccc1OCCN1CCCC1 | 23.1 | 15.1 | 4.88
16 | CC(=O)Nc1ccc(OCCCN(Cc2ccccc2OC(F)(F)F)c2ccc(C(F)(F)F)c(C#N)c2)c(Cl)c1 | 2.37 | -1.13 | 1.86
17 | Cc1nc(-c2ccc(-c3ccc(C(=O)Nc4ccc(C(C)C)c(OCCN(C)C)c4)cc3)c(C)c2)no1 | 4.64 | 2.76 | 2.51
18 | CC(=O)c1ccccc1C(=O)N1CCOc2ccc(C(O)C(c3ccccc3)c3ccccc3)cc2C1 (configuration not stated) | 0.04 | -1.21 | -1.21
19 | CS(=O)(=O)c1cccc(-c2cnc(N)c3cc(-c4ccc5c(c4)OCO5)ccc23)c1 | 8.59 | 8.33 | 7.36
20 | Cc1cccc2nc(-c3ccc(-c4ccc(CN5CCN(C6CCN(C)CC6)CC5)cc4)cc3)[nH]c12 | 1.22 | 1.31 | -0.53
21 | O=C(Nc1ccc2c(c1)OCO2)c1cc(-c2cccnc2)nc2ccc(Cl)cc12 | 3.49 | 0.67 | -0.92
22 | CCc1cn(C)c2c(N3CCCC3=O)cc(C(=O)N[C@@H](Cc3ccccc3)[C@H](O)CNC(C)(C)c3cccc(C(F)(F)F)c3)cc12 | 4.78 | 3.46 | -1.12
23 | Cc1cc(N[C@@H](Cc2ccccc2)C(=O)NC2CCCC2)nc(Nc2ccccc2)n1 | 7.17 | 7.28 | 2

Row | Compound | inhibition [1] [%] | inhibition [2] [%] | inhibition [3] [%]
24 | CC(C)NCc1ccc(-c2cccc(NC(=O)c3ccc(Cl)cc3)c2)cc1 | 8.23 | 6.77 | 7.51
25 | COc1ccc(S(=O)(=O)NCCCC2CCN(CCCCCNC(=O)C=Cc3ccc(Cl)c(Cl)c3)CC2)cc1 | 0.69 | 0.8 | 3.65
26 | O=C(NC1CCCCCC1)C1CCCN(C(=O)c2ccc(O)c(-c3ccc(Cl)c(Cl)c3)c2)C1 (configuration not stated) | 3.16 | 2.31 | 2.57
27 | CCOc1cc(CC)ccc1C1CCN(CCCCNC(=O)c2ccc(NC(=O)c3ccc(C#N)cc3)cc2)CC1 | 2.45 | 0.91 | 2.06
28 | CSc1ccc(CN2CCC(CNC(=O)c3cc(-c4ccccc4F)cs3)C2)cc1 (configuration not stated) | 0.69 | -0.86 | -3.72
29 | Cc1cccc2nc(-c3ccc(-c4ccc(CN5CCCCC5)cc4)s3)[nH]c12 | 4.61 | 2.36 | 3.32
30 | COc1ccc(Nc2nccc(-c3ccc(NC(=O)c4cc5cc(F)ccc5[nH]4)cc3)n2)cc1 | -0.57 | 0.09 | -1.37
31 | COc1ccc2ncc(F)c(CCN3CC[C@H](NC(=O)c4ccc5c(n4)NC(=O)CS5)[C@H](O)C3)c2n1 | 10.7 | 9.73 | 1.48
32 | C/C=C/C=C/C1=NCCc2cc(OCCC)ccc21 | 71.8 | 74.1 | 17.7
33 | CCc1ccc(CN2CCC(CNC(=O)c3cc(-c4ccccc4Cl)cs3)C2)cc1 (configuration not stated) | 7.86 | 8.8 | 10.8
34 | COc1cc2[nH]c(-c3ccc(O)cc3)c(C)c(=O)c2c(OC)c1OC | 2.67 | 0.09 | -2.9
35 | CC1Cc2ccccc2N1CC(=O)Nc1cc(C(F)(F)F)ccc1-n1cncn1 (configuration not stated) | 1.94 | 2.01 | -1.95
36 | COc1cc(CN2CCC(CO)(Cc3cccc(C(F)(F)F)c3)CC2)c(Cl)cc1O | 0.06 | -1.69 | -0.81
37 | CCS(=O)(=O)c1ccc(-c2cnc3[nH]cc(-c4ccc(N)cc4)c3c2)cc1 | 16.2 | 21.7 | 16.2
38 | CCOc1cc(C(=O)NCC2CCN(CC3CCCCC3)CC2)ccc1-c1nc2cc(Cl)ccc2[nH]1 | 0.56 | 1.54 | 1.19
39 | O=C(/C=C/c1ccc(Cl)c(Cl)c1)NC1CCN(Cc2cccc(O)c2)CC1 | 2.92 | 4.2 | -2.96
40 | Cc1ccc(Cl)cc1N1CCN(CCCNC(=O)C2CCN(c3nc4ccccc4[nH]3)CC2)CC1 | 4.49 | 5.2 | 5.6
41 | Cc1ccc2[nH]c(Nc3ccc(Nc4nc5cc(C)ccc5[nH]4)c(C)c3)nc2c1 | 0.87 | 2.18 | 0.88
42 | CCOC(=O)c1ccc(N2CCN(c3cc(C)ccc3C)CC2)c(NC(=O)Nc2ccc(Cl)c(Cl)c2)c1 | 0.52 | 0.93 | -0.25
43 | COc1ccc2nccc(C(=O)NC3CCC(CCN4CCc5cc(C#N)ccc5C4)CC3)c2c1 (configuration not stated) | 7.23 | 5.23 | 6.71
44 | COc1cc([N+](=O)[O-])ccc1NC(=O)Nc1ccc(OC(F)(F)F)cc1 | 1.06 | 2.37 | -2.01
45 | N#Cc1cccc(NC(=O)NC2CCN(CCCCCNC(=O)C3CC3c3ccc(Cl)c(Cl)c3)CC2)c1 (configuration not stated) | 0.56 | 0.42 | 1.85
46 | COc1ccc([N+](=O)[O-])cc1N(Cc1ccccc1-c1ccccc1)S(=O)(=O)c1ccc(C(F)(F)F)cc1[N+](=O)[O-] | 8.36 | 5.46 | -1.25

Row | Compound | inhibition [1] [%] | inhibition [2] [%] | inhibition [3] [%]
47 | O=C1NC(c2ccccc2)C2(CCN(CC(O)COc3cccc4ncccc34)CC2)O1 (configuration not stated) | 2.46 | 3.19 | 1.26
48 | CN1CCC(C(=O)Nc2ccc(-c3cccc(-c4nc5cc(F)ccc5[nH]4)c3)cc2)CC1 | 8.95 | 9.27 | 8.51
49 | O=[N+]([O-])c1ccc(CNCCCCCCNCc2ccc([N+](=O)[O-])c3ccccc23)c2ccccc12 | 2.24 | 0.87 | 7.99
50 | Nc1ncc(-c2ccc(F)cc2)c2ccc(-c3cccc(F)c3)cc12 | 5.19 | 5.19 | 2.72
51 | CC(C)(C)C(C)(C)Cc1ccc(O)c(CN2CCN(c3ccccc3)CC2)c1 | 0.82 | -0.41 | -0.38
52 | COc1ccc(Nc2nc(N/N=C/c3ccc(-c4ccc([N+](=O)[O-])cc4)o3)nc(Nc3ccccc3)n2)cc1 | 14.4 | 10.6 | 9.94
53 | O=C(Nc1ccc(CN2CCN(S(=O)(=O)c3ccc(Cl)s3)CC2)cc1)c1cccs1 | 8.13 | 7.45 | 5.63
54 | CN1CCCc2ccc(NC(=O)c3cc(-c4ccc(Cl)cc4)cs3)cc2C1 | 1.97 | 4.89 | 1.2
55 | Cc1cc(OCC(=O)Nc2ccc(-c3nc4ccccc4[nH]3)cc2)cc(C)c1Cl | 0.45 | 2 | -0.9
56 | O=C(CCOc1ccccc1)NCC1CCCO1 (configuration not stated) | 1.87 | -0.04 | 1.06
57 | COc1ccc(CN(C)CCCOc2ccc(NC(=O)C=Cc3ccc(C(C)(C)C)cc3)cc2)cc1OC | 13.9 | 9.61 | 9.75
58 | CCC(CC)N1C(=O)C(c2ccccc2)(c2ccccc2)N=C1N | 1.48 | 3.51 | 1.61
59 | COc1ccc(C2(CNCC(O)c3cccc([N+](=O)[O-])c3)CCCCC2)cc1OC (configuration not stated) | 1.34 | 2.95 | 0.33
60 | CN(C)CCOc1cc(NC(=O)Nc2cccc([N+](=O)[O-])c2)ccc1I | 13 | 14.6 | 15.7
61 | O=C(c1cc(-c2cccs2)n[nH]1)N1CCN(S(=O)(=O)c2ccc(Cl)s2)CC1 | 3.98 | 1.77 | 2.9
62 | CCn1c(-c2nonc2N)nc2c(Cl)ncc(O[C@H](CCN)c3ccccc3F)c21 | 58.6 | 48.5 | 20.2
63 | CC(CCCC(=O)Nc1ccc(CC(C)NCCc2cccc(Cl)c2)cc1)NCCc1cccc(Cl)c1 (configuration not stated) | 2.68 | 0.02 | 1.32
64 | Cc1cccc(NC(=O)Nc2cccc(-c3ccc(-c4nc5cc(C(F)(F)F)ccc5[nH]4)cc3)c2)c1 | 5.86 | 2.01 | 1.66
65 | CC(C)C(=O)NC(c1ccc(N(C)C)cc1)c1cc(Cl)c2cccnc2c1O (configuration not stated) | 3.89 | 4.2 | 1.29
66 | CN(C)CCCOc1ccc(CCNCc2cccc(Oc3ccc(Cl)cc3)c2)cc1 | 14 | 16.4 | 13.7
67 | Nc1cccc(CNCc2ccc(-c3cccc(-c4nc5cc(C(F)(F)F)ccc5[nH]4)c3)cc2)c1 | 0.23 | 1.1 | 1.02
68 | COc1ccc(CNCc2ccccc2)cc1-c1ccc(S(=O)(=O)NCCN2CCCC2)c(F)c1 | 18.3 | 13 | 10.7
69 | COc1ccccc1N1CCN(c2cccc3c2nc(-c2cncc(C#N)c2)n3CCNCc2ccccc2)CC1 | 9.96 | 7.58 | 6.47
